Measurements from the supplement of paper PMC10338343.
± gives the standard deviation.

Each sequence was assayed on MILI (PIWIL2) piRISC loaded with piRNA #1 (26 nt) (assay: pre-steady-state target cleavage rate (min^-1); guide: piRNA #1 5'p-UGAGGUAGUAGGUUGUAUAGUAUCCA; MIWI and MILI are mouse PIWI proteins and EfPiwi is from a freshwater sponge; tags in brackets are library labels; higher = faster piRNA-guided slicing of the target). Conditions: auxiliary factor: 500 nM mouse GTSF1.
Outline: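 In HEPES–potassium acetate buffer at 33 °C, […] transcribed, DNA-blocked target RNA library was mixed with 1 nM active affinity-purified piRISC carrying one synthetic guide, with or without 500 nM GTSF1 partner protein, for 0–8 or 0–960 min. Uncleaved targets were sequenced and normalised to depth and to weakly complementary targets; three trials were pooled and k3 was capped at 0.0001 min^-1. The pre-steady-state cleavage rate followed from a burst-and-steady-state fit.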
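Further: 1 nM active piRISC with 0.1 nM target library at 33 °C single turnover.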

Sequence | pre-steady-state target cleavage rate
GGAGACCUAUGUUUACAACGUACUACCUCA | 0.00618 ± 0.0026
GGAGACCUAUGAUAACAUCCUACUACCUCA | 0.00447 ± 0.0023
GGAGACCUAUGAUAUGUACCUUCUACGUCA | < 0.0001
GGAGACCUAUGAUUGACAACCUACUACCUCA | 0.00768 ± 0.0032
GGAGACCUUACUUUAGAACCUACUACCUCA | 0.13 ± 0.01
GGAGAGGAUUCUAUACAACCAACUACCUCA | 0.00507 ± 0.0028
GGAGACGAUACUAUACAACCUUCAACCUCA | 0.00736 ± 0.0019
GGAGACCUUAGUAUACAACCAACUACCUCA | 0.00446 ± 0.0029
GGAGACCUAUCUUUACAACCUAGUACCUCA | 0.00897 ± 0.003
GGAGACCUAUGAUAACAACCUACACCUCA | < 0.0001
GGAGACCUAACUAUAGAUCCUACUACCUCA | 0.203 ± 0.026
GGAGACCUUACUAAACAACCUACUAGCUCA | 0.139 ± 0.018
GGAGACCUAUGAAUACAACCUACGACCUCA | 0.0047 ± 0.0026
GGAGACCUAUGUAUACAACCUAGCUACCUCA | 0.00713 ± 0.0027
GGAGAGGAUACUACACAACCUACUACCUCA | 0.193 ± 0.019
GGAGACCUAUGUAUAGCAACCUACUACCUCA | 0.0101 ± 0.003
